# In ChEMBL document CHEMBL1961873, “Compounds: GSK PKIS; Assays: Nanosyn kinase panel” (2012):
# Assays:
# [1] = biological target: Platelet-derived growth factor receptor beta (Homo sapiens) (UniProt P09619); details: at 0.1 µM
# [2] = biological target: Platelet-derived growth factor receptor beta (Homo sapiens) (UniProt P09619); details: at 1 µM
# [3] = biological target: Tyrosine-protein kinase FRK (Homo sapiens) (UniProt P42685); details: at 0.1 µM
# [4] = biological target: Tyrosine-protein kinase FRK (Homo sapiens) (UniProt P42685); details: at 1 µM
# [5] = biological target: Protein-tyrosine kinase 2-beta (Homo sapiens) (UniProt Q14289); details: at 0.1 µM
# [6] = biological target: Protein-tyrosine kinase 2-beta (Homo sapiens) (UniProt Q14289); details: at 1 µM
# [7] = biological target: Proto-oncogene tyrosine-protein kinase receptor Ret (Homo sapiens) (UniProt P07949); details: at 0.1 µM
# [8] = biological target: Proto-oncogene tyrosine-protein kinase receptor Ret (Homo sapiens) (UniProt P07949); details: at 1 µM
# [9] = tested on: Proto-oncogene tyrosine-protein kinase receptor Ret (Homo sapiens), P07949 [V804L]; details: at 0.1 µM
# [10] = tested on: Proto-oncogene tyrosine-protein kinase receptor Ret (Homo sapiens), P07949 [V804L]; details: at 1 µM
# [11] = tested on: Proto-oncogene tyrosine-protein kinase receptor Ret (Homo sapiens), P07949 [Y791F]; details: at 0.1 µM
# [12] = tested on: Proto-oncogene tyrosine-protein kinase receptor Ret (Homo sapiens), P07949 [Y791F]; details: at 1 µM
# [13] = biological target: Macrophage-stimulating protein receptor (Homo sapiens) (UniProt Q04912); details: at 0.1 µM
# [14] = biological target: Macrophage-stimulating protein receptor (Homo sapiens) (UniProt Q04912); details: at 1 µM
# [15] = biological target: Proto-oncogene tyrosine-protein kinase ROS (Homo sapiens) (UniProt P08922); details: at 0.1 µM
# [16] = biological target: Proto-oncogene tyrosine-protein kinase ROS (Homo sapiens) (UniProt P08922); details: at 1 µM
# [17] = biological target: Proto-oncogene tyrosine-protein kinase Src (Homo sapiens) (UniProt P12931); details: at 0.1 µM
# [18] = biological target: Proto-oncogene tyrosine-protein kinase Src (Homo sapiens) (UniProt P12931); details: at 1 µM
# [19] = biological target: Tyrosine-protein kinase Srms (Homo sapiens) (UniProt Q9H3Y6); details: at 0.1 µM
# [20] = biological target: Tyrosine-protein kinase Srms (Homo sapiens) (UniProt Q9H3Y6); details: at 1 µM
# [21] = biological target: Tyrosine-protein kinase SYK (Homo sapiens) (UniProt P43405); details: at 0.1 µM
# [22] = biological target: Tyrosine-protein kinase SYK (Homo sapiens) (UniProt P43405); details: at 1 µM
# [23] = biological target: Tyrosine-protein kinase Tec (Homo sapiens) (UniProt P42680); details: at 0.1 µM
# [24] = biological target: Tyrosine-protein kinase Tec (Homo sapiens) (UniProt P42680); details: at 1 µM
# [25] = biological target: Angiopoietin-1 receptor (Homo sapiens) (UniProt Q02763); details: at 0.1 µM
# [26] = biological target: Angiopoietin-1 receptor (Homo sapiens) (UniProt Q02763); details: at 1 µM
# [27] = biological target: Non-receptor tyrosine-protein kinase TNK1 (Homo sapiens) (UniProt Q13470); details: at 0.1 µM
# [28] = biological target: Non-receptor tyrosine-protein kinase TNK1 (Homo sapiens) (UniProt Q13470); details: at 1 µM
# [29] = biological target: Activated CDC42 kinase 1 (Homo sapiens) (UniProt Q07912); details: at 0.1 µM
# [30] = biological target: Activated CDC42 kinase 1 (Homo sapiens) (UniProt Q07912); details: at 1 µM
# [31] = biological target: High affinity nerve growth factor receptor (Homo sapiens) (UniProt P04629); details: at 0.1 µM
# [32] = biological target: High affinity nerve growth factor receptor (Homo sapiens) (UniProt P04629); details: at 1 µM
# [33] = biological target: BDNF/NT-3 growth factors receptor (Homo sapiens) (UniProt Q16620); details: at 0.1 µM
# [34] = biological target: BDNF/NT-3 growth factors receptor (Homo sapiens) (UniProt Q16620); details: at 1 µM
# [35] = biological target: NT-3 growth factor receptor (Homo sapiens) (UniProt Q16288); details: at 0.1 µM
# [36] = biological target: NT-3 growth factor receptor (Homo sapiens) (UniProt Q16288); details: at 1 µM
# [37] = biological target: Tyrosine-protein kinase TXK (Homo sapiens) (UniProt P42681); details: at 0.1 µM
# [38] = biological target: Tyrosine-protein kinase TXK (Homo sapiens) (UniProt P42681); details: at 1 µM
# [39] = biological target: Non-receptor tyrosine-protein kinase TYK2 (Homo sapiens) (UniProt P29597); details: at 0.1 µM;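 further: each value is a mean of the inhibition readings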
# [40] = biological target: Dual specificity protein kinase TTK (Homo sapiens) (UniProt P33981); details: at 1 µM;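 further: reported figures are mean TTK inhibition at 1 µM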
# [41] = biological target: Aurora kinase A (Homo sapiens) (UniProt O14965); details: at 0.1 µM
# [42] = biological target: Aurora kinase A (Homo sapiens) (UniProt O14965); details: at 1 µM
# [43] = biological target: Aurora kinase B (Homo sapiens) (UniProt Q96GD4); details: at 0.1 µM
# [44] = biological target: Aurora kinase B (Homo sapiens) (UniProt Q96GD4); details: at 1 µM
# [45] = biological target: Aurora kinase C (Homo sapiens) (UniProt Q9UQB9); details: at 0.1 µM
# [46] = biological target: Aurora kinase C (Homo sapiens) (UniProt Q9UQB9); details: at 1 µM
# [47] = biological target: Serine/threonine-protein kinase 10 (Homo sapiens) (UniProt O94804); details: at 0.1 µM
# [48] = biological target: Serine/threonine-protein kinase 10 (Homo sapiens) (UniProt O94804); details: at 1 µM
# [49] = biological target: Mitogen-activated protein kinase kinase kinase kinase 2 (Homo sapiens) (UniProt Q12851); details: at 0.1 µM
# [50] = biological target: Mitogen-activated protein kinase kinase kinase kinase 2 (Homo sapiens) (UniProt Q12851); details: at 1 µM
# [51] = biological target: Mitogen-activated protein kinase kinase kinase kinase 4 (Homo sapiens) (UniProt O95819); details: at 0.1 µM
# [52] = biological target: Mitogen-activated protein kinase kinase kinase kinase 4 (Homo sapiens) (UniProt O95819); details: at 1 µM
# [53] = biological target: Dual specificity mitogen-activated protein kinase kinase 1 (Homo sapiens) (UniProt Q02750); details: at 0.1 µM
# [54] = biological target: Dual specificity mitogen-activated protein kinase kinase 1 (Homo sapiens) (UniProt Q02750); details: at 1 µM
# [55] = biological target: Misshapen-like kinase 1 (Homo sapiens) (UniProt Q8N4C8); details: at 0.1 µM
# [56] = biological target: Misshapen-like kinase 1 (Homo sapiens) (UniProt Q8N4C8); details: at 1 µM
# Platelet-derived growth factor receptor beta (Homo sapiens), sequence (P09619 whole entry): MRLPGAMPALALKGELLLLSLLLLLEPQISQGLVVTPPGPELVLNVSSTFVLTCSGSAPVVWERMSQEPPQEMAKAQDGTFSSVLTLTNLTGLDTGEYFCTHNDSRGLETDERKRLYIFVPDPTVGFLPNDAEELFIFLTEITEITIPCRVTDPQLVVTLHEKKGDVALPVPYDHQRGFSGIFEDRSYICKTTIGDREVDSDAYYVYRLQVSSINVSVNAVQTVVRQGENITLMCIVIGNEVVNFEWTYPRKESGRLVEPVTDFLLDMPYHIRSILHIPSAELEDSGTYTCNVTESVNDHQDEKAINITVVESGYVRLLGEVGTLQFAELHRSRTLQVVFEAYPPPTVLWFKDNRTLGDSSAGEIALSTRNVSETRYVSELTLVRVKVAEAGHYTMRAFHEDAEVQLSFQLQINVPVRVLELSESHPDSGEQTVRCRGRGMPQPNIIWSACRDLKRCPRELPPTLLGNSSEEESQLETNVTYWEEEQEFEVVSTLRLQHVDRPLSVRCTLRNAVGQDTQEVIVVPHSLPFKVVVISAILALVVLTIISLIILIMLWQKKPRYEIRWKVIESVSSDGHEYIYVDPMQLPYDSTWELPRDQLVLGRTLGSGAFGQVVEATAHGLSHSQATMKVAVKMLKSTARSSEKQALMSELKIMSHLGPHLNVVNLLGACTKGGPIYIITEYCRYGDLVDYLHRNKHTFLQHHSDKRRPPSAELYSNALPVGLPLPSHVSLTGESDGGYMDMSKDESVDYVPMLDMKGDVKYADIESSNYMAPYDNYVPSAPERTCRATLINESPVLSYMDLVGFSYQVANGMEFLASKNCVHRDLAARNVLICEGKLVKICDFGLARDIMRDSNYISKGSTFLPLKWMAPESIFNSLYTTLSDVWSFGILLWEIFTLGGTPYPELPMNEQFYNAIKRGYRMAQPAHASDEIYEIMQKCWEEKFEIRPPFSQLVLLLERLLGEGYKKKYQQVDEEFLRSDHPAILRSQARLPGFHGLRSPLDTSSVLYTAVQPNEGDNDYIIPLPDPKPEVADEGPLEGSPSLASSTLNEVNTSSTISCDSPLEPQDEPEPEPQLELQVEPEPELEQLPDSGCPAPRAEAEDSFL
# High affinity nerve growth factor receptor (Homo sapiens), sequence (P04629 33-796 limits assumed): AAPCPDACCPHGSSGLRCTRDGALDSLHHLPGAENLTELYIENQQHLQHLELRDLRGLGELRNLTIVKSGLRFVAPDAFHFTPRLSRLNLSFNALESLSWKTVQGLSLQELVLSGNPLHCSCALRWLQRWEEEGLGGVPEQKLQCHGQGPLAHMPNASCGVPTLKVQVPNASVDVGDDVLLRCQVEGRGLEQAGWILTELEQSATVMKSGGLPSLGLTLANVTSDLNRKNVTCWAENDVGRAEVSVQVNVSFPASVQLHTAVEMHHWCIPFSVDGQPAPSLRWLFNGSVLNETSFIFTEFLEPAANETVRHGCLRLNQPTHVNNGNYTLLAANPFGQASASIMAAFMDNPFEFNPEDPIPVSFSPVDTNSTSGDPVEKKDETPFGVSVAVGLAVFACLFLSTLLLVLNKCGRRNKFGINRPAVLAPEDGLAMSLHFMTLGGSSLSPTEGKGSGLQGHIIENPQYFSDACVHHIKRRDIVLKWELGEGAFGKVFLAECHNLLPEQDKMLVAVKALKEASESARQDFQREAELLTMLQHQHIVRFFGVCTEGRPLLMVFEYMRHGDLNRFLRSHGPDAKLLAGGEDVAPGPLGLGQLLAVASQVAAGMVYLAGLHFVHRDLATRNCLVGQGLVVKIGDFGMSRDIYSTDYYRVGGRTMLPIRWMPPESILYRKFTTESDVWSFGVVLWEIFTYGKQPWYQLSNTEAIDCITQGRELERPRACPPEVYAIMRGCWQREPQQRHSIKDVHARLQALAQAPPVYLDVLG
# Proto-oncogene tyrosine-protein kinase receptor Ret (Homo sapiens), P07949 [Y791F], sequence (P07949 whole entry Y791F): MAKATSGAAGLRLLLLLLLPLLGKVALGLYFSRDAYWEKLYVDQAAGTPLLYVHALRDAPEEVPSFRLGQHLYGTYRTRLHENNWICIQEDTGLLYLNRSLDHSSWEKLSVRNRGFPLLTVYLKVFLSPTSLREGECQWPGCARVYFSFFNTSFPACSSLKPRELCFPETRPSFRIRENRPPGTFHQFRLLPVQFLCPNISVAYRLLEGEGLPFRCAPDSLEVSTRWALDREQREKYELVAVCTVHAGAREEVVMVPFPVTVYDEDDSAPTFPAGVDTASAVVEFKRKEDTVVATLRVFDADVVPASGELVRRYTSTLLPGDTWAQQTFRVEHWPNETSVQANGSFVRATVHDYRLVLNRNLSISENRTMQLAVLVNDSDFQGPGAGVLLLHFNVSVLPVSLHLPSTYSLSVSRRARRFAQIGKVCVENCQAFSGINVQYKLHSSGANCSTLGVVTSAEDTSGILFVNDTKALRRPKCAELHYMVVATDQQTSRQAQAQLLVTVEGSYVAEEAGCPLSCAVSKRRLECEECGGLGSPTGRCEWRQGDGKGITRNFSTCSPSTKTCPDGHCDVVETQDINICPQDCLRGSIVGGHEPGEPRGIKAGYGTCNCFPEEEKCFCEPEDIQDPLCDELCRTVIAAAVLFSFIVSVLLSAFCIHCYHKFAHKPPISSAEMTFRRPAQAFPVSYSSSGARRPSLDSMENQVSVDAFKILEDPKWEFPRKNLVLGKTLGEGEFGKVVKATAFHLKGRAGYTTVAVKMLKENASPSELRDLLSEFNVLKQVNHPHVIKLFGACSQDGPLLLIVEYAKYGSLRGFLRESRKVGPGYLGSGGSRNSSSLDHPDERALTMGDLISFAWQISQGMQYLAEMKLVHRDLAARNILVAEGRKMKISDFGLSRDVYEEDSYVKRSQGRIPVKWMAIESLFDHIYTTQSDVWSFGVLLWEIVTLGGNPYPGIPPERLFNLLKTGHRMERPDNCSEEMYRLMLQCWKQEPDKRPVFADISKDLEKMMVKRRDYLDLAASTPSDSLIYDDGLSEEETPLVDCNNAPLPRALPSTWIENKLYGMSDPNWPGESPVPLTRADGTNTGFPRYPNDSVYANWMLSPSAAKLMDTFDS
# Dual specificity mitogen-activated protein kinase kinase 1 (Homo sapiens), sequence (Q02750 whole entry): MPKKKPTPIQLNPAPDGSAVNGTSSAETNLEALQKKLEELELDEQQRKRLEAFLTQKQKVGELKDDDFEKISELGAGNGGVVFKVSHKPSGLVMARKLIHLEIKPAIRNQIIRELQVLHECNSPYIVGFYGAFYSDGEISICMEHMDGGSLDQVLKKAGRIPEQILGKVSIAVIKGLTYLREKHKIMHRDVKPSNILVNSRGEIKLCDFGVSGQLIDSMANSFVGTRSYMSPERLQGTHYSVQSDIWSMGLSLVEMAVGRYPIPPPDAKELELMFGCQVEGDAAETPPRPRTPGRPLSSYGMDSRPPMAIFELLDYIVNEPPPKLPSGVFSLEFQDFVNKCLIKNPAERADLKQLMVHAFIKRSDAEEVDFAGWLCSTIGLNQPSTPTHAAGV
# Macrophage-stimulating protein receptor (Homo sapiens), sequence (Q04912 25-304 limits assumed): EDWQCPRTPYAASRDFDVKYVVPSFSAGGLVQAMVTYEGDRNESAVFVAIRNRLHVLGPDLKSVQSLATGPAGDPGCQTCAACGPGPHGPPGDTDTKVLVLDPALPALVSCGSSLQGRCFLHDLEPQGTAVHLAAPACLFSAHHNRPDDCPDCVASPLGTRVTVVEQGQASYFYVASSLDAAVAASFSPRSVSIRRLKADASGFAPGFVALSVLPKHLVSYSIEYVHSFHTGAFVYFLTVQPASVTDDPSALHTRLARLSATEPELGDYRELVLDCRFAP
# Macrophage-stimulating protein receptor (Homo sapiens), sequence (Q04912 310-1400 limits assumed): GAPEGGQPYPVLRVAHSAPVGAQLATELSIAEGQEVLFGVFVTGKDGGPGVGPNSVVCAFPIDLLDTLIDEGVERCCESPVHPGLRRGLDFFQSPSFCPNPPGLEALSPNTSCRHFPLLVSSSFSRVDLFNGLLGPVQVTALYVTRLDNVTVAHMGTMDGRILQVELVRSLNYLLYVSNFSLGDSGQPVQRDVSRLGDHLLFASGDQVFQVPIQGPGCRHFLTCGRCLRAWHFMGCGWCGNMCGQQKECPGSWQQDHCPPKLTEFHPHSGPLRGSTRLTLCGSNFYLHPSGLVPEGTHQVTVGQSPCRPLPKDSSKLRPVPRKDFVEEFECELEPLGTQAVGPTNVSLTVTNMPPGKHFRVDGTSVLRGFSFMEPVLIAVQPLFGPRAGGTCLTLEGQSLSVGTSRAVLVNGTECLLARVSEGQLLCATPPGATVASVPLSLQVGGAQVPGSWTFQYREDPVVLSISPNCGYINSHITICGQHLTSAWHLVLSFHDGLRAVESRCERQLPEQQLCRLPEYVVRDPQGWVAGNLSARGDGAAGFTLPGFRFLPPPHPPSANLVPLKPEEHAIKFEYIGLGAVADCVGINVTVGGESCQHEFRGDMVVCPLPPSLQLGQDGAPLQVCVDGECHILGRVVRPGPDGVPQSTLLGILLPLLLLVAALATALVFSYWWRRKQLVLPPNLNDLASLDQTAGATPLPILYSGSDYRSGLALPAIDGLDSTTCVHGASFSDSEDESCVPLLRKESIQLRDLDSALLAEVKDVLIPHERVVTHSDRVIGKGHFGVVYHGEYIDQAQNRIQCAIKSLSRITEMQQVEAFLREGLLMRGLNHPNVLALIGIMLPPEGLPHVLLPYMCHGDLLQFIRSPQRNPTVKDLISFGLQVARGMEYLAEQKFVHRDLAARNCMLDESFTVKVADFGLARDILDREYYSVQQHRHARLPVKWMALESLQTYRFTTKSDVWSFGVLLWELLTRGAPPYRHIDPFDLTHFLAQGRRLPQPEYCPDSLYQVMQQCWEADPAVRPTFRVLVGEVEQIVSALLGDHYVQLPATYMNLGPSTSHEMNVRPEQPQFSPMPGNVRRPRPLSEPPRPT
# Aurora kinase C (Homo sapiens), sequence (Q9UQB9 whole entry): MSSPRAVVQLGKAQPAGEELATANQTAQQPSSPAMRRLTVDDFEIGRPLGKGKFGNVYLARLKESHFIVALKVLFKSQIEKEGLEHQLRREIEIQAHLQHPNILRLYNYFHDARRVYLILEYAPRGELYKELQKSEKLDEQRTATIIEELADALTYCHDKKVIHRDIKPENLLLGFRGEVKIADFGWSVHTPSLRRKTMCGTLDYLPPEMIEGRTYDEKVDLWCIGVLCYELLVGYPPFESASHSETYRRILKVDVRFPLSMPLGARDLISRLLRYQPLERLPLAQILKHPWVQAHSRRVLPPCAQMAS
smiles,measurement,setting,value
CNC(=O)Oc1cc(C)c(/C=C/c2cncc(C(=O)NC)c2)c(C)c1,inhibition,[1],8.91%
same,inhibition,[2],49.7%
same,inhibition,[3],2.61%
same,inhibition,[4],13.1%
same,inhibition,[5],10.7%
same,inhibition,[6],6.54%
same,inhibition,[7],-1.48%
same,inhibition,[8],2.54%
same,inhibition,[9],2.06%
same,inhibition,[10],3.32%
same,inhibition,[11],2.2%
same,inhibition,[12],2.71%
same,inhibition,[13],-0.85%
same,inhibition,[14],4.22%
same,inhibition,[15],9.53%
same,inhibition,[16],13.7%
same,inhibition,[17],5.94%
same,inhibition,[18],49.2%
same,inhibition,[19],4.13%
same,inhibition,[20],19.3%
same,inhibition,[21],-1.41%
same,inhibition,[22],-0.86%
same,inhibition,[23],8.66%
same,inhibition,[24],39.1%
same,inhibition,[25],-0.08%
same,inhibition,[26],3.57%
same,inhibition,[27],1.27%
same,inhibition,[28],14.6%
same,inhibition,[29],0.99%
same,inhibition,[30],6.77%
same,inhibition,[31],1.04%
same,inhibition,[32],-0.56%
same,inhibition,[33],1.03%
same,inhibition,[34],0.99%
same,inhibition,[35],-0.56%
same,inhibition,[36],2.73%
same,inhibition,[37],13.4%
same,inhibition,[38],34.7%
same,inhibition,[39],-4.14%
same,inhibition,[40],8.09%
same,inhibition,[41],2.77%
same,inhibition,[42],4.58%
same,inhibition,[43],0.2%
same,inhibition,[44],1.25%
same,inhibition,[45],0.65%
same,inhibition,[46],9.48%
same,inhibition,[47],5.93%
same,inhibition,[48],16.9%
same,inhibition,[49],0.92%
same,inhibition,[50],5.49%
same,inhibition,[51],3.12%
same,inhibition,[52],8.96%
same,inhibition,[53],2.97%
same,inhibition,[54],4.15%
same,inhibition,[55],3.2%
same,inhibition,[56],7.01%
